Experimental findings from publication PMC4336329 (PLoS ONE, 2015) are described below.

In all, about 310,000 compounds went through this assay and about 14,000 (4.5%) showed an effect of 50% or more. Effects have a minus sign here. Only a selection was taken, and strong results are over-represented in it overall.
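Also: peak tail current of the secondary pulse compared with the same well before compound.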

Chain of human ether-à-go-go-related gene (hERG) potassium channel (Q12809 whole entry, looked up): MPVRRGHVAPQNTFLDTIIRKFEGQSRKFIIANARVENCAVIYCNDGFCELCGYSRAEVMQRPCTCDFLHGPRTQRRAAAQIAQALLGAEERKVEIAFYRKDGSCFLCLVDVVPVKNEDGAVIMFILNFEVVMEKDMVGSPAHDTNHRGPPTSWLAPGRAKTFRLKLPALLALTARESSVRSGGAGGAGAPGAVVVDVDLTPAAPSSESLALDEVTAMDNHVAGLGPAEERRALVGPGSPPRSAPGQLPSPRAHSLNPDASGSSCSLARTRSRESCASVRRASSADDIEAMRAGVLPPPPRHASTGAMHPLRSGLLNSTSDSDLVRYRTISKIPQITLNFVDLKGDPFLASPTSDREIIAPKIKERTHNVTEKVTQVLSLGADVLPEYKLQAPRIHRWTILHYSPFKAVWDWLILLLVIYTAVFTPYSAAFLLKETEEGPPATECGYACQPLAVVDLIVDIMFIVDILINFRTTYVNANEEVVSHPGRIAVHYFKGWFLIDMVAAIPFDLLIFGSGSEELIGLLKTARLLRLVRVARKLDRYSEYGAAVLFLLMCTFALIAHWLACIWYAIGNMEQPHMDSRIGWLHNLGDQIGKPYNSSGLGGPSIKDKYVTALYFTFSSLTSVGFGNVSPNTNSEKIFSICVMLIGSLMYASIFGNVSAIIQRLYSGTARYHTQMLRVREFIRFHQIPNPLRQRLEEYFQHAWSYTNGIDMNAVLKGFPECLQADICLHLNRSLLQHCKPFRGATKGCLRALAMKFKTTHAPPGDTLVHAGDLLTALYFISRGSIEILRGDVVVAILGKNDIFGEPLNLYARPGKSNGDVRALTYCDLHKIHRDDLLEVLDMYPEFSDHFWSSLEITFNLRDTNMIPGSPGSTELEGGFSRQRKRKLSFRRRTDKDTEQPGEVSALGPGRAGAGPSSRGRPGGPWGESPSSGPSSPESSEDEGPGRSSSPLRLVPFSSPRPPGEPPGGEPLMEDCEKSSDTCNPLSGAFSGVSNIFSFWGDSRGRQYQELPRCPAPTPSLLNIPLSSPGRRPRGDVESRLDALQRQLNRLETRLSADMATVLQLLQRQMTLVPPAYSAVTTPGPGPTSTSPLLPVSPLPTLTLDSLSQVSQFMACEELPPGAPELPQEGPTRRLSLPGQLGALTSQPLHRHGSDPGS

The test has as its target human ether-à-go-go-related gene (hERG) potassium channel (human, UniProt Q12809). The test is described as follows: primary screen, population patch clamp on CHO cells stably expressing hERG; higher = less effect of the substance.
On to `O=S(=O)(CCN1CCOCC1)c1ccc(OC(F)(F)F)cc1`, for which the “hERG current change (%, negative = inhibition) at 10uM” value worked out at 2.9%.
In the case of `CC(=O)c1ccc(OCC(O)CN2CCN(S(=O)(=O)c3cccc(Br)c3)CC2)cc1` (stereo not shown) it was 22.8%.
In the case of `CCOc1ccc(Br)cc1S(=O)(=O)Nc1ccc(C(=O)OCC(=O)N(C)c2ccccc2)cc1` it was 12.7%; in that of `CCn1c(C(=O)N2CCc3ccccc3C2)cc2sccc21`, -3.24%.
The value for `O=C(O)C1CCN(C(=O)OCc2ccccc2)CC1` was 13.8%.
Take `O=c1c2ccccc2sc2ccc(NCCCN3CCOCC3)cc12`: the “hERG current change (%, negative = inhibition) at 10uM” value was -54.2%.
In the case of `Cc1cc2nc(C3CCN(CC4COc5ccccc5O4)CC3)[nH]c2cc1C` (stereo not shown) it was -73.9%.
The value for `CCOC(=O)N1CCN(c2ccc(Cl)c(Cl)c2)CC1` was -11.1%; that for `COc1ccccc1N(C)S(=O)(=O)c1ccc(C(=O)Nc2nccs2)cc1` was -30.5%; that for `C=C1c2ccccc2NC(=O)N1c1ccc(OC)cc1` was 12.8%.
Regarding `O=C(N/N=C/c1ccc2c(c1)OCO2)/C(=C/c1ccc2c(c1)OCO2)NC(=O)c1ccccc1`, the “hERG current change (%, negative = inhibition) at 10uM” value was determined as -20.7%.
For the molecule `COC(=O)c1c(SCC(=O)NC2CCCCC2)[nH]c2ccccc2c1=O`, the “hERG current change (%, negative = inhibition) at 10uM” value is on record as -0.717%.
The value for `NC(=NC(=O)c1ccc(OCC(F)(F)F)nc1)c1ccc(Cl)cc1` was 17.9%.
In the case of `Cc1cc(C(=O)N2CCN(c3ccccc3)CC2)no1` it was -0.965%; in that of `CCCc1cc(NCCCN(C)C)n2c(nc3ccccc32)c1C#N`, 0.382%; in that of `COc1ccc2c(c1OC)C(=O)N(c1ccc(O)cc1)C2=O`, 13.4%.
In the case of `CCOc1ccc(CN2CCN(Cc3cccc4nonc34)CC2CCO)cc1` (stereo not shown) it was -77.1%.
`COC(=O)C(C)N=Cc1ccccc1` (stereo not shown): the “hERG current change (%, negative = inhibition) at 10uM” value came out at 12.9%.
The value for `Fc1ccc(C2c3[nH]c4ccccc4c3CCN2Cc2ccoc2)cc1` (stereo not shown) was -26.8%.
For `COc1ccc(NS(=O)(=O)c2cc(C)ccc2OC)cc1OC`, the “hERG current change (%, negative = inhibition) at 10uM” value is recorded as 10.5%.
The value for `COc1ccc(C(CNC(=O)COc2c(C)cc(C)cc2C)N2CCOCC2)cc1` (stereo not shown) was -12.1%; that for `Cc1coc2c(C)c3oc(=O)c(CCC(=O)NCCCn4ccnc4)c(C)c3cc12` was -44.4%; that for `Cc1cc(NC(=O)CSc2nc(-c3cccs3)nc3ccccc23)no1` was 14.7%.
Regarding `CCOC(=O)c1ccc(NC(=O)c2ccc(OC(C)C)c(OC)c2)cc1`, the “hERG current change (%, negative = inhibition) at 10uM” value is given as -3.47%.
The value for `COCCNC(=O)c1ccc2c(c1)S(=O)(=O)c1cc(Cl)ccc1C2=O` was -3.38%; that for `O=C(c1cccc(C(F)(F)F)c1)C1CCCN(C(=O)C2CCOCC2)C1` (stereo not shown) was -51.3%.
In the case of `C=CCNc1ncnc2ccccc12` it was 22.5%; in that of `Cc1cc(OCc2cccc(S(=O)(=O)N3CCOCC3)c2)ccc1Cl`, -9.12%; in that of `COc1cccc(CN2CCN(Cc3nc(C(C)C)cs3)CC2CCO)c1` (stereo not shown), -73.7%.
For `CC1CCCC(C)N1C(=O)Cn1cc(C#N)c2ccccc21` (stereo not shown), the “hERG current change (%, negative = inhibition) at 10uM” value is 9.8%.
In the case of `CCN(Cc1ccccc1)Cc1c(C)[nH]c2c(C)c(C)ccc2c1=O` it was -40.6%; in that of `COC(=O)c1ccccc1NC(=S)NC(NC(=O)c1ccccc1[N+](=O)[O-])C(Cl)(Cl)Cl` (stereo not shown), -1.4%; in that of `COc1ccccc1NS(=O)(=O)c1ccc(C)c(NC(=O)C2CCCO2)c1` (stereo not shown), 4.4%.
In the case of `Cc1ccc(S(=O)(=O)c2cnc3cc(C)nn3c2N)cc1` it was 0.694%; in that of `CCN(CC)c1ccc(/C=C(/C#N)C(=O)NC(C)C)o1`, -1.68%.
The value for `COc1ccc(Cl)cc1N(CC(=O)Nc1ccc2c(c1)OCO2)S(C)(=O)=O` was -24%; that for `O=C(Nc1ccnn1C1CCN(Cc2ccc(CO)o2)CC1)c1ccccc1Cl` was -0.636%; that for `CCOc1ccc2ncc(C(=O)c3ccc(OC)cc3)c(N3CCN(CC)CC3)c2c1` was -74.5%.
Take `CC(Cc1cccs1)NC(=O)Nc1ccc(F)cc1` (stereo not shown): the “hERG current change (%, negative = inhibition) at 10uM” value is reported as 18.2%.
For `CC12CCC(=O)N1C(C(=O)Nc1cccc(S(=O)(=O)N3CCCCCC3)c1)CS2` (stereo not shown), the “hERG current change (%, negative = inhibition) at 10uM” value is on record as -69.8%.
In the case of `Cc1ccc(C(=O)c2ccc(N3CCOCC3)c(F)c2)cc1` it was -22%; in that of `Cc1cc(C)cc(NC(=O)Cn2c(-c3ccccc3Cl)nc3ccccc32)c1`, 5.5%; in that of `COc1ccc(C2C(=O)N(C3CCCCC3)CC(=O)N2C2CCCC2)cc1` (stereo not shown), -12.1%.
